From PubChem
Hits are enriched below; roughly 0.78% of the tested compounds scored in any of these assays.
3CLpro inhibitor – SARS-CoV 3CLpro protease inhibition; 0.14% of 290,000 active; inhibition, % at 6 µM; AID 1706; recombinant SARS-CoV 3CLpro, quenched FRET peptide cleavage; in the data active = inhibition above about 12%
SSB-PriA inh – blocks PriA binding to SSB C-terminal tail. AlphaScreen SSBct-PriA binding, biotinylated peptide. inhibition, % at 33 µM. 0.6% of 430,000 active. AID 1272365; in the data active = inhibition mostly above about 37%, no sharp cut-off; inactive = mostly below about 20%;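 note: plate controls were negative control peptide for no effect and reference peptide for full effect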
BJeLR lethal – BJeLR cell viability loss; 0.17% of 300,000 active; BJeLR (HRASV12) viability, CellTiter-Glo ATP luminescence, 48 h; inhibition, % (concentration not given with the values); in the data active = inhibition above about 50%
* marks the source's active call; other numbers are inactive results; / = no result shown; ! = repeats disagree.

SMILES | 3CLpro inhibitor | SSB-PriA inh | BJeLR lethal
O=C(c1nc2ccccc2s1)N1CCC(Oc2ncccc2Br)CC1 | / | -28 | /
COc1ccccc1N1CCN(CC(O)COc2cccc3ccccc23)CC1 (stereo unspecified) | 17*! | 18 | 4
CCOc1ccc2nc(NC(=O)c3ccco3)sc2c1 | -2 | -10 | 22
Cn1ccnc1SCC1CCN(C(=O)CN2C(=O)CCC2=O)CC1 | / | -16 | /
Oc1ccc(Cc2ccccc2)c2cccnc12 | / | 9 | /
CSCCC(C)(O)CNC(=O)c1cc(C)ccc1C (stereo unspecified) | / | -26 | /
Oc1cccc(Nc2c3ccccc3nc3ccccc23)c1 | -5 | 5 | 16
CC(C)(C)c1nnc(N/N=C/c2ccccc2O)n(N)c1=O | -5 | / | 62*
COc1ccc(CCS(=O)(=O)NC[C@](C)(O)c2cc3ccccc3s2)cc1 | / | 1 | /
COc1ccc(C)cc1NC(=O)c1ccc(N2CCOCC2)nn1 | / | -14 | /
O=C(NCCCN1CCOCC1)C(=O)c1c[nH]c2ccccc12 | 1 | -3 | -2
CCOC(=O)c1c(NC(=O)c2ccc(S(=O)(=O)N(CC)CC)cc2)sc2c1CCCC2 | / | -6 | /
CCOc1ccc(NC(=O)COc2ccccc2)c([N+](=O)[O-])c1 | 4 | 7 | -1
Cc1ccnc(Nc2cc(NCCNC(=O)c3ccccc3C)nc(C)n2)c1 | / | -5 | /
O=C(Nc1nc(-c2ccccn2)cs1)c1cccc(F)c1 | / | 120* | /
O=C(COc1ccccc1)Nc1nnc(S(=O)(=O)N2CCCCCC2)s1 | 6 | 95* | -2
Cc1ccc(NS(=O)(=O)c2cc(Br)cnc2N)c(Cl)c1 | 5 | 1 | 11
O=C(c1cccc(Oc2ccc(F)cc2)c1)N1CCc2ncncc2C1 | / | -5 | /
CC(C)(C)c1ccc(C(=O)Nc2ccc(C(=O)NCc3cccnc3)cc2)cc1 | 1 | 7 | 82*
O=C(NCc1n[nH]c(=O)c2ccccc12)Nc1ccc(Cl)c(Cl)c1 | / | -10 | /
COc1ccc(CCS(=O)(=O)NCCC(O)c2cc3ccccc3o2)cc1 (stereo unspecified) | / | -1 | /
CCc1nnc(NC(=O)c2cc(Cl)ccn2)s1 | 7 | 81* | 7
O=[N+]([O-])c1cc(Cl)cc(/C=N/NC(=S)Nc2ccc(S(=O)(=O)N3CCOCC3)cc2)c1O | 7 | / | -7
Cn1c(=O)c2c(SCC(=O)NC[C@H]3CCCO3)nc(-c3ccccc3Cl)nc2n(C)c1=O | / | -12 | /
CCCCCc1cc(=O)oc2c(C(CCN3CCCC(C)C3)c3cc(OC)c(OC)c(OC)c3)c(OC)cc(OC)c12 (stereo unspecified) | / | 13 | -1
SMILES | 3CLpro inhibitor | SSB-PriA inh | BJeLR lethal
COc1ccc(NC(=O)[C@@H](NC(=O)N2CC3C[C@H](C2)Cn2c3cccc2=O)C(C)C)cc1 | / | -10 | /
N#Cc1nccnc1OC1CCC(NC(=O)NCc2cccs2)CC1 (stereo unspecified) | / | -11 | /
CC1CCN(CC(O)CN2c3ccccc3Sc3ccccc32)CC1 (stereo unspecified) | -3 | -9 | 8
COc1ccc(CC(=O)NCCc2ccc3c(c2)CCCN3C)cc1 | / | 9 | /
O=C(NCc1cnn2ccccc12)c1cncc(Br)c1 | / | -6 | /
COc1ccc(CSc2cccc3cccnc23)cc1[N+](=O)[O-] | 3 | 45* | 4
COC(=O)C1CC(OC)CN1C(=O)C1(c2ccccc2)CCOCC1 (stereo unspecified) | / | 0 | /
Cc1ncn(CC(=O)NCc2cncc(-c3ccsc3)c2)c(=O)c1C | / | -8 | /
COc1ccc(Nc2c([N+](=O)[O-])ccc3c2=NC2(CCCCC2)N=3)cc1 | -2 | 76* | -6
O=C1OC(Nc2ncccn2)c2ccccc21 (stereo unspecified) | 9 | -14 | -8
CN(C)CCN(C(=O)c1ccc(C(=O)c2ccccc2)cc1)c1nc2cc3c(cc2s1)OCO3 | -2 | 43*! | -3
Cn1cccc1C(=O)Nc1nc(-c2ccccn2)cs1 | -6 | 85* | 2
Cc1ccccc1NC(=S)NN=Cc1ccc(O)cc1O | / | 50* | /
O=[N+]([O-])c1ccc(O)c(C=Nc2cccc3ccccc23)c1 | -2 | 11 | -3
O=C(O)CSc1cccc2cccnc12 | -3 | 65*! | 6
COC(=O)c1ccc(C(=O)NC[C@H](OC)c2ccc(Cl)s2)cc1 | / | -6 | /
CCN(CC)c1ccc(C(=C2C=CC(=[N+](CC)CC)C=C2)c2ccc(S(=O)(=O)O)cc2S(=O)(=O)[O-])cc1 | / | 82* | /
O=C(NCCc1ccccc1Cl)c1ccc(Cn2c(=O)[nH]c3ccccc3c2=O)cc1 | / | 2 | /
Cc1c[nH]c2cccc(OCC(CNC(C)(C)C)OC(=O)c3ccccc3)c12 (stereo unspecified) | -2 | 49* | 5
COc1ccc(C(=O)Oc2cccc3cccnc23)cc1[N+](=O)[O-] | -1 | 0 | 5
Brc1ccc(-c2nn3c(-c4ccccn4)nnc3s2)o1 | -1 | 93* | -6
COc1ccc2[nH]c(=O)c(CN(Cc3cccs3)S(=O)(=O)c3cccc4nsnc34)cc2c1 | 3 | -12 | 52*
O=C1c2cccc3cc([N+](=O)[O-])cc(c23)C(=O)N1CCN1CCCC1 | -1 | 3 | 96*
CN(C)c1cccc(C(=O)NCCn2nc(-c3ccncc3)cc2C2CC2)c1 | / | 15 | /
Cc1cccc(-c2nnc(NC(=O)c3ccc4ncsc4c3)o2)c1 | / | -5 | /
SMILES | 3CLpro inhibitor | SSB-PriA inh | BJeLR lethal
COc1ccc(Nc2cccccc2=O)cc1 | 2 | -13 | -2
O=C(CSc1nccn1Cc1ccccc1)Nc1ccc(F)cc1F | / | 20 | /
Cc1nnc(N/N=C/c2cc([N+](=O)[O-])c(N3CCC(C)CC3)cc2N2CCC(C)CC2)n1N | 3 | / | -1
O=C(NCc1ccc(F)cc1)c1cccc2nc3ccccc3nc12 | / | 31 | /
Cc1ccc(-n2ccnc2N2CCN(C(=O)COc3ccccc3)CC2)cc1 | / | 68 | /
CCc1nnc(NC(=O)c2ccccn2)s1 | / | 104* | /
COc1ccccc1-n1cc(-c2ccccc2)c2c(=S)nc[nH]c21 | -2 | 41* | -14
COc1ccc(Nc2nc(NN)nc(Nc3ccc(OC)cc3)n2)cc1 | 4 | 100* | -9
Cc1ccc(Nc2ncnc3sc4c(c23)CCCC4)cc1Cl | / | -16 | /
O=C(Nc1nc(-c2ccccn2)cs1)c1ccc2c(c1)CCCC2 | / | 54 | /
O=C(Nc1ccc2nc3n(c(=O)c2c1)CCCCC3)c1c(F)ccc([N+](=O)[O-])c1F | 6 | 7 | 75*
Cc1cc(NCCCn2ccnc2)n2ncc(-c3ccc(Cl)cc3)c2n1 | -1 | 43* | -4
CCc1nnc(NC(=O)CSc2nc(C3CCCC3)nc3c2c(=O)n(C)c(=O)n3C)s1 | / | -5 | /
COc1ccc(-c2nn3c(-c4ccccn4)nnc3s2)cc1OC | 1 | 2 | -3
